A selection: hits, their analogues and other compounds. The true share with any hit is near 3.9%.
AHR act: AHR activators, primary screen, cell-based, luminescence, luciferase reporter, human | 320,000 tested, 2.5% active | AHR-responsive luciferase reporter cells | activation, % at 5 µM; in the data active = activation above about 47%;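 note: 0% = vehicle wells and 100% = reference agonist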
Target sequence (P35869 whole entry, looked up): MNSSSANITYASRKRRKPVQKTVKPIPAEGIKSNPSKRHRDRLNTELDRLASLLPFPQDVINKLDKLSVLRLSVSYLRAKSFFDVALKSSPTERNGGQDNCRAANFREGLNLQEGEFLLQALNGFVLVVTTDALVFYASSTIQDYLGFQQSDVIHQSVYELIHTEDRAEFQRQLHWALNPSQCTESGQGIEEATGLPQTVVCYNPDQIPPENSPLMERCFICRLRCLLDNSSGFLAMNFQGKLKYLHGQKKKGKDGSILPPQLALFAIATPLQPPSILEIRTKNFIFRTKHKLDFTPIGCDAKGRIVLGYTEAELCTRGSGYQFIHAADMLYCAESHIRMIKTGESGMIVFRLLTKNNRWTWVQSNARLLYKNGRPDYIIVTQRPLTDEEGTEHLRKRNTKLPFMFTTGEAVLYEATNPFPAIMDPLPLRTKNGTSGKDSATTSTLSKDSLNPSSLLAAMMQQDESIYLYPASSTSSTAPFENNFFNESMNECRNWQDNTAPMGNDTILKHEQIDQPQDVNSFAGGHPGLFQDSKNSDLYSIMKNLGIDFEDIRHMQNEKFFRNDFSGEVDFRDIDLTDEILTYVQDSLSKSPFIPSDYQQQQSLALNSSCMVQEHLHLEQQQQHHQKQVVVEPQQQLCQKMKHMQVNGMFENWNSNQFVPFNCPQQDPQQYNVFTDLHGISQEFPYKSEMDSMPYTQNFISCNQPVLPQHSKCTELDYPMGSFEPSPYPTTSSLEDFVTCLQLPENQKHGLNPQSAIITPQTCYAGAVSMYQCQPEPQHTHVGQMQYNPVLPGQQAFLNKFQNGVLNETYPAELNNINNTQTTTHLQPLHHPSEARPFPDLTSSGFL
sPLA2-III inh: human group III sPLA2 inhibitors, primary screen, biochemical, QFRET, BODIPY PC-A2 liposome substrate; Group 3 secretory phospholipase A2 (Homo sapiens), Q9NZ20; QFRET BODIPY PC-A2 liposome hydrolysis, fluorescence; inhibition, % at 12.2 µM; 370,000 tested, 0.56% active;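 active = inhibition above mean plus 3 SD of compounds lying within the high and low control bounds, cut at about 19% in these data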;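 note: 0% = median of test compound wells and 100% = no enzyme DMSO wells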
PLC-gamma1 inh: PLC-gamma1 enzyme inhibitors, primary screen, biochemical, fluorescence, purified enzyme. 370,000 tested, 0.84% active. fluorogenic substrate. 1-phosphatidylinositol 4,5-bisphosphate phosphodiesterase gamma-1 (Homo sapiens), P19174. inhibition, % at 12.2 µM; in the data active = inhibition above about 9.5%
HIF activator: HIF pathway transcriptional activators, primary screen, cell-based, U2OS HRE-luciferase, luminescence; U2OS HRE-luciferase reporter; normalized: DMSO 0%, desferrioxamine 100%; activation, % at 7.5 µM (by protocol); 300,000 tested, 0.32% active;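 active = mean activation of at least 10% of the iron chelator positive control signal, with at least half of replicates also reaching 10%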
PLC-beta3 inh: human PLC-beta3 inhibitors, primary screen, biochemical, fluorescence. 1-phosphatidylinositol 4,5-bisphosphate phosphodiesterase beta-3 (Homo sapiens), Q01970. Purified PLC-beta3, fluorogenic substrate. inhibition, % at 12.2 µM. 370,000 tested, 0.18% active. AID 720704, 2013; in the data active = inhibition above about 11%;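 note: 0% = median of compound wells on plate and 100% = full blocker control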
Yeast superoxide: reduction of superoxide in aged yeast, primary screen, HTS. S. cerevisiae aged cells, superoxide DHE fluorescence; active compounds read low. 330,000 tested, 0.18% active. superoxide response (% of plate mean), % at 10 µM;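 active = superoxide response under a set limit, about three screen SD below normal, cut at about 65% in these data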;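 note: yeast aged for seven days with compound at 30 °C before DHE staining; 100% = average MFI of all compound-treated wells on the plate with controls excluded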
Superoxide pick: superoxide lowering in aged yeast cells, confirmation, cherry picked compounds | shares compounds with Yeast superoxide | S. cerevisiae aging, superoxide DHE fluorescence; active compounds read low | superoxide response (% of plate), % at 10 µM | 850 tested, 1% active | AID 434994, 2010;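 active = superoxide signal below 65% of the plate average of sample wells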;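 note: cells aged with compound for 7 days at 30 degrees C before staining; 100% equals mean DHE fluorescence of all compound wells on the plate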
DHE fluor count: DHE quenching or ROS scavenging interference in aged yeast, artefact control for yeast caloric restriction mimetic project, S. cerevisiae BY4741, flow cytometry. shares compounds with Yeast superoxide. DHE fluorescence; active compounds read low. fluorescence response, % at 10 µM. 850 tested, under 10 active;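 active = fluorescence response below 15%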;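 note: percent of the mean fluorescence averaged over all compound wells on the plate; lower means stronger quenching of DHE signal or ROS scavenging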
Active calls of the source: *; nt = no result shown.

SMILES | AHR act | sPLA2-III inh | PLC-gamma1 inh | HIF activator | PLC-beta3 inh | Yeast superoxide | Superoxide pick | DHE fluor count
CCC(C)c1ccc(C(C)NC(=S)NC2CCCCC2)cc1 (stereo not given) | 2 | 11 | 2 | 0 | -8 | 50* | 84 | 90
COc1ccc2c(C)cc(SCC(=O)c3ccc4c(c3)OCO4)nc2c1 | 65* | -36 | -4 | 1 | -4 | 64* | 94 | 95
CC(C)n1c2ccccc2c2cc([N+](=O)[O-])ccc21 | 2 | 4 | -1 | -1 | -10 | 96 | 100 | 110
COc1ccc(C2(c3ccc(OC(C)=O)cc3OC(C)=O)CC(c3ccccc3)NC(=S)N2)cc1 (stereo not given) | -1 | 13 | 5 | 0 | -71 | 61* | 120 | 123
Cc1ccc(-n2ncc(C(=O)Nc3cc(Cl)ccc3Cl)c2C2CCNCC2)cc1 | -10 | -2 | -1 | 0 | -2 | 95 | nt | nt
O=C(Cc1ccccc1)NCc1ccncc1 | 1 | 4 | 1 | 0 | -1 | 57* | 102 | 97
O=C(N/N=C/c1cc([N+](=O)[O-])ccc1Cl)c1cc(-c2ccccc2)nc2ccccc12 | 0 | 4 | 4 | 0 | -79 | 96 | nt | nt
Cc1cc(C)n(C(=O)CN(C)S(=O)(=O)c2ccc([N+](=O)[O-])cc2)n1 | 1 | 1 | 0 | 0 | -1 | 97 | nt | nt
Nc1nc(SCc2ccc(Br)cc2)n[nH]1 | 5 | 0 | 2 | -19 | -1 | 49* | 102 | 92
COc1ccc(S[C@]2(C(=O)N3CCCC3)CC(=O)N(S(=O)(=O)c3ccc(F)cc3)[C@@H]2c2ccc(OC)cc2)cc1 | nt | -7 | 2 | nt | 3 | nt | nt | nt
C[C@@H](C(=O)OCC(=O)NCCc1ccc(S(N)(=O)=O)cc1)N1C(=O)C2CCCCC2C1=O (stereo not given in full) | 1 | -1 | -2 | 0 | 5 | 65* | 101 | 94
Cc1ccc(-c2cc(C(=O)NN=Cc3cccc4ccccc34)[nH]n2)cc1C | nt | -1 | 8 | nt | 6 | nt | nt | nt
CC(=O)COc1nc2c(c(-c3ccco3)c1C#N)CCc1ccccc1-2 | 9 | nt | nt | 0 | nt | 65* | 95 | 105
CCN1CCc2nc(N)sc2C1 | -3 | 5 | -1 | 0 | -11 | 65* | 112 | 109
COc1ccc(C(=O)Oc2ccc(C)cc2)cc1S(=O)(=O)N1CCOCC1 | nt | -7 | 1 | nt | 4 | nt | nt | nt
Cc1cccc2cc(C#N)c(NCc3ccccc3)nc12 | 18 | 9 | -61 | 1 | -95 | 88 | nt | nt
COc1ccc(-c2c(C(=O)O)nc3ccccc3c2C(=O)O)cc1 | -1 | 9 | -2 | -1 | -2 | 62* | 110 | 99
Cc1ccc(NC2=NCCC2)cc1Cl | 5 | 2 | 5 | 0 | 3 | 65* | 91 | 100
Cc1cc(C)nc(SCC(=O)N2CCc3ccccc32)n1 | 73* | 8 | 3 | 4 | -5 | 99 | nt | nt
Cc1ccc(C(=O)O)cc1S(=O)(=O)N1CCCC1 | -1 | 9 | 4 | -1 | 4 | 108 | 104 | 107
CCCn1c2ccc(/C(C)=N\O)cc2c2cc(/C(C)=N/O)ccc21 | 48* | -14 | -107 | 1 | -121 | 112 | 104 | 90
C[C@H]1CCC/C=C/C(=O)c2c(cc(O)c(Cl)c2O)CC(=O)O1 | nt | -13 | -5 | nt | -12 | nt | nt | nt
CCCCOCCCNC(=O)C[C@@H]1C(=O)N(Cc2ccc(OC)cc2)/C2=C/CCCCC[C@@]21C(=O)OCC | nt | -11 | 2 | nt | 3 | nt | nt | nt
CN1OC[C@@H]2CN(S(=O)(=O)c3cc(Cl)cc(Cl)c3)[C@H](c3ccc(-c4ccc(C#N)cc4)cc3)C[C@@H]21 | nt | 16 | 5 | nt | 0 | nt | nt | nt
O=C(C1CCCO1)N1CCN(c2c3c(nc4cc(-c5ccc(F)cc5)nn24)CCC3)CC1 (stereo not given) | 29 | -6 | -31 | 1 | -37 | 63* | 98 | 103
SMILES | AHR act | sPLA2-III inh | PLC-gamma1 inh | HIF activator | PLC-beta3 inh | Yeast superoxide | Superoxide pick | DHE fluor count
COc1ccc(C)cc1-n1nnnc1SCc1cn2ccsc2n1 | 3 | -8 | -1 | 0 | -1 | 62* | 118 | 110
CCOC(=O)N1CCN(CC(=O)Nc2nccs2)CC1 | nt | -2 | -14 | nt | -16 | nt | nt | nt
COc1cc(Cl)c(S(=O)(=O)N2CCCC2)cc1Cl | 2 | 5 | 4 | 0 | -6 | 87 | 92 | 97
Oc1ccc(Nc2ncnc3ccccc23)cc1 | nt | 10 | -2 | 0 | -9 | 88 | nt | nt
Cc1ccc2c(c1)/C(=C/c1ccccc1F)C(=O)N2 | 68* | 1 | 3 | 1 | -2 | 99 | nt | nt
Cc1cc(C)nc(CCNC(=O)C2CCC(=O)N(Cc3ccccc3F)C2)n1 (stereo not given) | 2 | 7 | 5 | 0 | -2 | 65* | 95 | 95
COc1cc(C(=O)N2CCN(C(=O)c3cc(-c4ccccc4)n[nH]3)CC2)cc(OC)c1OC | 5 | 1 | 0 | 0 | -6 | 63* | 97 | 89
COc1ccc2nc(Nc3nc(C)c(CCC(C)C)c(=O)[nH]3)nc(C)c2c1 | 3 | 6 | -3 | 0 | -3 | 65* | 122 | 108
COc1cc(OC)cc(C(=O)O/N=C(\N)c2ccncc2)c1 | 5 | 8 | -3 | 1 | -4 | 62* | 112 | 110
C[C@@H](c1ccccc1)N1C[C@H](COCc2ccccc2)Oc2cc(N3CC[C@@H](O)C3)ccc2S1(=O)=O | nt | -3 | 6 | nt | 4 | nt | nt | nt
CN(c1ccccc1)S(=O)(=O)c1ccccc1Br | -1 | 0 | 0 | nt | 3 | 85 | 87 | 89
COc1ccc(NC(=O)c2sccc2-n2cccc2)cc1 | 26 | 0 | -1 | 0 | -8 | 101 | nt | nt
COC(=O)C1C(=O)C=C(Nc2ccc(F)cc2)CC1c1ccc(OC)cc1 (stereo not given) | 5 | -4 | -8 | 0 | -8 | 65* | 113 | 105
Cc1ccsc1/C=N/n1c(-c2ccncc2)n[nH]c1=S | 13 | 11 | 1 | nt | 0 | 94 | nt | nt
CCOc1ccc2nc(SCC(=O)Nc3cc4c(cc3C(C)=O)OCO4)[nH]c2c1 | 5 | 0 | -8 | 1 | -11 | 96 | nt | nt

High-throughput results (PubChem)
